NIH3T3 tox – NIH 3T3 cell cytotoxicity; Potency, µM (titrated, usually from 96.7 µM), hits mostly inhibitors; AID 1345082; actives 4.3% (n = 94,000); NIH 3T3 viability, CellTiter-Glo ATP luminescence, 48-72 h; note: nearly all actives have a fitted effect of over 55% in size
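Viability of NIH 3T3 cells after 48 or 72 hr compound treatment at 37 °C was assessed by CellTiter-Glo, with luminescence imaged following a 10 min room-temperature step.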
NPR1 antag – antagonists of human natriuretic peptide receptor Npr1; P16066; HEK293 hNpr1 GloSensor cGMP, ANP-stimulated luminescence; Potency, µM (top dose mostly 46.3 µM), most hits filed as inhibitors; actives 1.6% (n = 76,000); AID 1347048; calls by dose curve; note: nearly all actives have a fitted effect of over 60% in size
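HEK293 cells stably expressing human Npr1 and cGMP GloSensor pGS-40F, loaded 2 h with 2% GloSensor reagent, given compound 30 min at room temperature. Luminescence read before and 20 min after 0.1 nM hNppA.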
Luciferase inh – inhibitors of firefly (Photinus pyralis) luciferase; Potency, µM (top dose mostly 115 µM), hits mostly inhibitors; P08659; actives 2.5% (n = 76,000); purified P. pyralis luciferase, luminescence, biochemical; note: nearly all actives have a fitted effect of over 65% in size
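Luminescence read by CCD imaging after purified firefly luciferase (10nM final) was added to substrate buffer holding 10uM D-luciferin and 10uM ATP, pH 7.5, pre-dosed with compound.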
HEK293 tox – HEK 293 cell cytotoxicity. HEK 293 viability, ATP luminescence (CellTiter-Glo), 48-72 h. Potency, µM (titrated, usually from 115 µM), most hits filed as inhibitors. actives 6.6% (n = 94,000); note: nearly all actives have a fitted effect of over 60% in size
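CellTiter-Glo luminescence (cellular ATP) was read after 48 or 72 hr of compound exposure at 37 degree Celsius. Cells were HEK 293 plated at 250 cells/well.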
GPT2 inh – inhibitors of human GPT2 alanine aminotransferase. Q8TD30. Recombinant GPT2, coupled pyruvate oxidase/HRP Amplex Red fluorescence. Potency, µM (highest dose often 57.7 µM), most hits filed as inhibitors. actives 0.25% (n = 100,000); note: nearly all actives have a fitted effect of over 60% in size
Target sequence (Q8TD30 whole entry, looked up): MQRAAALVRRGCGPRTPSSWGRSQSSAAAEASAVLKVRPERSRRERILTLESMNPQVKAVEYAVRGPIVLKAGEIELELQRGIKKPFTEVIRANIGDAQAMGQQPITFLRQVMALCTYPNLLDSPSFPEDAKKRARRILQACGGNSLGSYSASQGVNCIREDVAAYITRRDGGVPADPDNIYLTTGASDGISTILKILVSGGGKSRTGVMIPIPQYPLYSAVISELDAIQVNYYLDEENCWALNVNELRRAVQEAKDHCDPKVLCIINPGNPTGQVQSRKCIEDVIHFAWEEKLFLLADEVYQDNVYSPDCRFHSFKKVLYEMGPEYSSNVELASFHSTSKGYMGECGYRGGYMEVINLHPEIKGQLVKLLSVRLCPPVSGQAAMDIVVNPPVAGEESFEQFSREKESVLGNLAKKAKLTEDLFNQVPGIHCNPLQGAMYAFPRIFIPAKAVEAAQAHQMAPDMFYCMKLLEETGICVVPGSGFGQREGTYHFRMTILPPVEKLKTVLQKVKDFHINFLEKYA
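Recombinant GPT2 (10ng/uL) with 250uM a-KG and 2mM L-alanine, 30 min at room temperature, in HEPES pH 7.5 buffer. Pyruvate detected by pyruvate oxidase/HRP/Amplex Red fluorescence after 30 min in the dark; AOA (50uM) as positive control.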
Hits are given with their value. The list is not random: actives were taken first. Their share in the collection is about 10%. Unless noted, calls come from the whole dose curve; as a rule, active = well fitted curve in the direction sought with a large enough effect; inconclusive = small, poorly fitted or top-dose-only effect, or another doubt; inactive = no such curve, though single readings can be large; an effect the other way counts as inactive or inconclusive.

For COc1ccccc1-c1cccc(C(=O)N2CCC[C@H]2C(=O)N2CCOCC2)c1 the results were NIH3T3 tox inactive, HEK293 tox inactive and GPT2 inh inactive.
Screening Cc1ccccc1-c1cc(-c2c(C)noc2C)c2cncn2c1 returned NIH3T3 tox inconclusive, NPR1 antag inactive, Luciferase inh inactive, HEK293 tox 45µM and GPT2 inh inactive.
Screening Cc1nn(-c2ccccc2)c2c1C(C1CC1)N(CC1CN(C(=O)c3ccc(F)cc3)C1)C2=O (stereo not given) returned NIH3T3 tox inconclusive and HEK293 tox 35µM.
COc1cccc(NC(=O)Nc2cccc(-c3ccc(N4CCOCC4)nn3)c2)c1 was read as NIH3T3 tox inconclusive, NPR1 antag inconclusive, Luciferase inh 1µM, HEK293 tox inconclusive and GPT2 inh inactive.
Screening CN(C(=O)Cc1cccc(Cl)c1)C1CCCc2ccccc21 (stereo not given) returned NIH3T3 tox inconclusive, NPR1 antag inactive, Luciferase inh inactive, HEK293 tox 100µM and GPT2 inh inactive.
`CCOC(=O)[C@H]1[C@@H](O)C(=O)N(Cc2ccccc2)C12CCN(C(=O)CC(C)(C)C)CC2` gave NIH3T3 tox 22µM and HEK293 tox inconclusive.
Screening COc1ccc(C(C)NC(=O)c2c(C)oc3ccn(Cc4cccc(F)c4)c(=O)c23)cc1 (stereo not given) returned NIH3T3 tox inconclusive, NPR1 antag inactive, Luciferase inh inactive, HEK293 tox 32µM and GPT2 inh inactive.
For COc1ccccc1Nc1ccnc(N2CCN(C(=O)c3ccccc3F)CC2)n1 the results were NIH3T3 tox inconclusive, HEK293 tox 44.7µM and GPT2 inh inactive.
O=C(NCc1ccccc1)c1ccc2oc(-c3ccnc(Cl)c3)nc2c1 was read as NIH3T3 tox inactive, HEK293 tox inactive and GPT2 inh inactive.
`C[S+](=O)([O-])CCn1ncc2cc(OCc3cccc(-c4cccc(CO)c4)c3)ccc21` gave NIH3T3 tox inconclusive, NPR1 antag inconclusive, Luciferase inh inconclusive, HEK293 tox 50.1µM and GPT2 inh inconclusive.
`Cc1ccc(-c2noc([C@@H]3C[C@@H](O)CN3C3CCN(C)CC3)n2)cc1F` gave NIH3T3 tox inconclusive, NPR1 antag inactive, Luciferase inh inactive, HEK293 tox inconclusive and GPT2 inh inactive.
For COc1cccc(CNC(=O)c2nc3cccnc3n(C3CCCCC3)c2=O)c1 the results were NIH3T3 tox inconclusive, HEK293 tox inconclusive and GPT2 inh inactive.
`CSc1ccc(-c2cccc(C(=O)NCC(=O)NCc3ccc(F)cc3)c2)cc1` gave NIH3T3 tox inconclusive, HEK293 tox 15.8µM and GPT2 inh inactive.
`O=C(O)CCn1ncc2cc(OCC3CCN(C(=O)Oc4ccccc4Cl)CC3)ccc21` gave NIH3T3 tox 18µM, NPR1 antag inactive, Luciferase inh inconclusive, HEK293 tox inactive and GPT2 inh inactive.
Screening COc1cccc(Nc2cnc3ccc(-c4ccc(F)cc4)nn23)c1 returned NIH3T3 tox inconclusive, NPR1 antag inactive, Luciferase inh inactive, HEK293 tox 100µM and GPT2 inh inconclusive.
`COc1ccc2[nH]c3c(c2c1)CCNC31CCN(C(=O)c2cccs2)CC1` gave NIH3T3 tox inconclusive, NPR1 antag inactive, Luciferase inh inactive, HEK293 tox 8.9µM and GPT2 inh inactive.
Screening COc1ccc(-c2cc(N3CCN(C(=O)c4c[nH]c5ccccc45)CC3)n[nH]2)cc1 returned NIH3T3 tox 25µM, NPR1 antag inactive, Luciferase inh inactive, HEK293 tox inconclusive and GPT2 inh inactive.
For COc1ccc2c(c1)CCN=C2C[C@H]1CN(C(=O)C(C)(C)C)CC[C@H]1CC(=O)O the results were NIH3T3 tox inconclusive, NPR1 antag inactive, Luciferase inh inactive, HEK293 tox 112µM and GPT2 inh inconclusive.
CCOc1ccccc1NC(=O)Cn1c(-c2ccccc2)nc(C)c(CCO)c1=O was read as NIH3T3 tox inactive, NPR1 antag inactive, Luciferase inh inactive, HEK293 tox inactive and GPT2 inh inactive.
`COc1ncccc1CNC[C@H]1Cn2cc(-c3ccc4c(c3)OCCCO4)nc2CO1` gave NIH3T3 tox inconclusive, NPR1 antag inactive, Luciferase inh 50µM, HEK293 tox 89µM and GPT2 inh inactive.
Screening COc1ccc2nc(C[C@@H]3C[C@@H](C(C)C)[C@H](CN)C=C3C)[nH]c2c1 returned NIH3T3 tox 71µM, NPR1 antag inactive, Luciferase inh inactive, HEK293 tox inconclusive and GPT2 inh inactive.
Screening Cc1nn(-c2ccccc2)c2c1C(C1CC1)N(C1CCN(C(=O)c3ccccc3)C1)C2=O (stereo not given) returned NIH3T3 tox 14µM and HEK293 tox inconclusive.
For CCN1c2cc(C(=O)Nc3ccc(C)c(F)c3)ccc2C(=O)N2CCCC21 (stereo not given) the results were NIH3T3 tox inactive, NPR1 antag inactive, Luciferase inh inactive, HEK293 tox inactive and GPT2 inh inactive.
Screening Cc1ccc(-c2cccc(CN3CCCC(NC(=O)Cc4ccccn4)C3)c2)cc1Cl (stereo not given) returned NIH3T3 tox 25µM, HEK293 tox inactive and GPT2 inh inactive.
Screening CC(C)CNC(=O)C1CCN(Cc2ccccc2-c2cccnc2)CC1 returned NIH3T3 tox inactive, HEK293 tox inconclusive and GPT2 inh inactive.
COCc1ccc2c(c1)c(OC(C)(C)C(=O)NC1CCC(O)CC1)nn2Cc1ccccc1 (stereo not given) was read as NIH3T3 tox 40µM, NPR1 antag inactive, Luciferase inh inactive, HEK293 tox inactive and GPT2 inh inactive.
CC(C)(C)C(=O)N1CCC2(CC1)CC(=O)N(c1ccccc1)c1ccccc1O2 was read as NIH3T3 tox inactive, NPR1 antag inactive, Luciferase inh inactive, HEK293 tox inconclusive and GPT2 inh inactive.
CC1=C[C@@H](CNCCN(C)C)[C@H](C(C)C)C[C@H]1Cc1nnc(C(C)(C)C)o1 was read as NIH3T3 tox 71µM, NPR1 antag inactive, Luciferase inh inactive, HEK293 tox inconclusive and GPT2 inh inactive.
Screening COC(=O)C(=O)N[C@H]1C[C@@H](Cc2cc(-c3ccc(OC)cc3)on2)C1(C)C returned NIH3T3 tox inactive, NPR1 antag inconclusive, Luciferase inh inconclusive, HEK293 tox inactive and GPT2 inh inactive.
`Cc1noc(C)c1-c1cc(-c2ccc3c(c2)C(=O)NC3)cn2cncc12` gave NIH3T3 tox 13µM, NPR1 antag inactive, Luciferase inh inactive, HEK293 tox inactive and GPT2 inh inactive.
Screening O=C(N[C@H]1CC[C@H](Nc2nccc(-c3cccnc3)n2)C1)c1ccc(O)cc1 returned NIH3T3 tox inconclusive, NPR1 antag inactive, Luciferase inh inactive, HEK293 tox inconclusive and GPT2 inh inactive.
Screening CC(C)(C)c1ccc(-c2cc(C[C@H]3CNCC[C@H]3CC(=O)NCc3cccnc3)no2)cc1 returned NIH3T3 tox 20µM, NPR1 antag inactive, Luciferase inh inactive, HEK293 tox inconclusive and GPT2 inh inactive.

Assay outcomes from PubChem BioAssay.
